The values below come from PubChem BioAssay (EPA / NIEHS).

Activity calls are given as the source filed them. How the source made its calls, unless noted: active means hit-call score of the fitted dose curve at least 0.9, where 1 is the maximum; inactive means score below 0.9.

A short description of one assay: CPHEA_Stoker_NIS_Cytotoxicity: Cytotoxicity Assessment for CPHEA's Radioactive Iodide Uptake (RAIU) Assay for Sodium/Iodide Symporter (NIS) Inhibition, Stoker and Laws Labs (AID 2283897; active means hit-call score of the fitted dose curve at least 0.9, where 1 is the maximum;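 on AC50: active means loss of ATP signal versus DMSO meaning cytotoxicity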).
Conditions: not given
A digest of the protocol: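 Viability in hNIS-HEK293T-EPA cells is scored as a drop in luciferase-detected ATP following 2-hour room-temperature exposure (0.001–100uM; triplicate wells, three cell passages), with DMSO as negative control.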
For `CN(C)c1ccc(C(=C2C=CC(=[N+](C)C)C=C2)c2ccc(N(C)C)cc2)cc1`, the AC50 was 5.35 µM (active).

Regarding `Cc1oc2c(NC(=O)c3c(Cl)cccc3Cl)cccc2c1C(C)(C)O`, the outcome was inactive.

On to `CC(C)(C)c1cc(/C=C2\SC(N)=NC2=O)cc(C(C)(C)C)c1O`, for which the AC50 is 4.96 µM (active).

As to `CN(C[C@@H](CC[N+]12CCC(C3CCCCC3)(CC1)CC2)c1ccc(Cl)c(Cl)c1)C(=O)c1cc(C(F)(F)F)cc(C(F)(F)F)c1`, the AC50 is 10.5 µM (active).

In the case of `Cc1c2ccccc2c(C)c2c1ccc1ccccc12`, the outcome was inactive.

`Cc1cc2c(cc1C(F)(F)F)N(C(=O)Nc1ccc(Oc3cccnc3C)nc1)CC2`: the AC50 is 8.93 µM (active).

On to `CCN(CC)C(=O)c1cc(S(=O)(=O)Cc2ccccc2)c(N2CCC(c3ccccc3)CC2)cc1N(CC)CCN(C)C`, for which the result was inactive.

As for `OC12N=C(c3ccccc3)SC1Cc1cc(Cl)ccc12` (stereo not drawn), the outcome was inactive.

Regarding `CCCCOC(=O)c1ccc(O)cc1`, the result was inactive.

For `CCCCCc1ccc(N)cc1`, the result was inactive.

In the case of `COc1cc(C(=O)NC2CCN(C)CC2)ccc1Nc1ncc2c(n1)N(C1CCCC1)CC(F)(F)C(=O)N2C`, the outcome was inactive.

Regarding `CCCCCCCCCCCC[N+](C)(C)C`, the result was inactive.

With `O=C(Nc1ccc(Cl)cc1)Nc1ccc(Cl)c(Cl)c1`, the outcome was inactive.

Turning to `CC(C)(C)c1csc(-c2cc3cc(OCc4ccccc4CC(=O)O)ccc3o2)n1`, the AC50 was 9.92 µM (active).

As to `O=C(O)Cc1cc(I)c(Oc2ccc(O)c(I)c2)c(I)c1`, the result was inactive.

`CCCCCCCCOC(=O)c1cc(O)c(O)c(O)c1`: the result was inactive.

Another assay in a line: CEETOX_H295R_11DCORT_noMTC: CeeTox H295R High-throughput Steroidogenesis Assay for 11-Deoxycortisol (11DCORT), maximum tolerated concentration (MTC) filtered results only (AID 2283911). The settings on record: actives raise or lower the signal. A digest of the protocol: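 H295R cells were prestimulated 48 h with 10 uM forskolin, then exposed 48 h to chemical (0.1% DMSO final). 11-Deoxycortisol in the medium was measured by MTBE extraction and HPLC-MS/MS, with bidirectional fitting versus DMSO and no MTC filtering of concentrations.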
Turning to `O=C(O)c1ccccc1C(=O)OCc1ccccc1`, the outcome was inactive.

In the case of `CC(C)(O)c1ccc(CNC(=O)c2cccnc2Oc2ccc3nonc3c2)cc1`, the result was inactive.

In the case of `CC/C(=C(/CC)c1ccc(O)cc1)c1ccc(O)cc1`, the AC50 was 45 µM (active).

With `c1ccc(C[n+]2cccc3ccccc32)cc1`, the molecule was classed as inactive.

A further assay is described as follows: CEETOX_H295R_OHPREG_noMTC: CeeTox H295R High-throughput Steroidogenesis Assay for OH-Pregnenolone (OHPREG), maximum tolerated concentration (MTC) filtered results only (AID 2283912). The settings on record: actives raise or lower the signal. In short, it runs like this: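 Steroidogenesis in H295R cells (OECD 456, modified): after 48 h forskolin priming and 48 h chemical treatment, secreted 17alpha-hydroxypregnenolone is measured by HPLC-MS/MS. Activity is fitted in both directions against DMSO; concentrations are not filtered by MTT-based MTC.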
Regarding `O=C(O)c1ccccc1C(=O)OCc1ccccc1`, the outcome was inactive.

On to `CC(C)(O)c1ccc(CNC(=O)c2cccnc2Oc2ccc3nonc3c2)cc1`, for which the outcome was inactive.

Turning to `c1ccc(C[n+]2cccc3ccccc32)cc1`, the outcome was inactive.

For `CCCCCc1ccc(N)cc1`, the molecule was classed as inactive.

Take `CCCCCCCCOc1ccc(C(=O)c2ccccc2)c(O)c1`: the AC50 was 30.9 µM (active).

Another assay in a line: CEETOX_H295R_OHPROG_noMTC: CeeTox H295R High-throughput Steroidogenesis Assay for OH-Progesterone (OHPROG), maximum tolerated concentration (MTC) filtered results only (AID 2283914). The settings on record: actives raise or lower the signal. How it is done:
(§1) CEETOX_H295R is a cell-based, multiplexed-readout assay that uses H295R, a human adrenal gland cell line, with measurements taken at 48 hours after chemical dosing in a 96-well plate.CEETOX_H295R_OHPROG_noMTC is one of 12 assay component(s) measured or calculated from the CEETOX_H295R assay (11 hormones and 1 viability assay). It is designed to make measurements of hormone induction, a form of inducible reporter, as detected with absorbance signals by HPLC-MS-MS technology. The concentrations for these components have not been pre-filtered for the maximum tolerated concentration (MTC) based on the MTT assay (_noMTC).Data from the assay component CEETOX_H295R_OHPROG_noMTC was analyzed into 1 assay endpoint. This assay endpoint, CEETOX_H295R_OHPROG_noMTC, was analyzed with bidirectional fitting relative to DMSO as the negative control and baseline of activity. Using a type of inducible reporter, gain or loss-of-signal activity using HPLC-MS-MS was used to understand synthesis of 17alpha-hydroxyprogesterone in H295R cell line at 48hr of chemical exposure, without filtering concentrations for maximum tolerated concentration (MTC). To generalize the intended target to other relatable targets, this assay endpoint is annotated to the steroid hormone intended target family, where the subfamily is progestagens.
(§2) Cell culture and media preparation procedures were conducted in accordance with OECD Test No. 456 guidelines, with minor modifications. H295R cells (ATCC CRL-2128) were expanded for 5 passages and frozen in batches in liquid nitrogen. Prior to the steroidogenesis assay, H295R cells were thawed and passed at least 4 times. The maximum passage was 10. Cells were maintained in a 1:1 mixture of DMEM/F12 supplemented with 5ml/L ITS+ Premix (BD Bioscience) and 12.5 ml/L Nu-Serum (BD Bioscience). After seeding cells into 96-well plates at 50-60% confluency, cells were allowed to adhere overnight. Prior to chemical testing, culture medium was replaced with 175 uL medium containing 10 uM forskolin to stimulate steroidogenesis for 48 hours. Following prestimulation, forskolin medium was replaced with medium containing test chemical solubilized in DMSO (ensuring a final concentration of 0.1% DMSO). […] For steroid quantification, media samples were shipped to OpAns, LLC (Durham, NC) on dry ice, and samples were thawed to room temperature prior to liquid-liquid extraction. […] Steroid hormones were separated by HPLC, eluted using a reverse phase C18 gradient with electrospray positive ionization, followed by quantification by tandem mass spectrometry (MS/MS). Data were acquired on a MassHunter Workstation Acquisition version B03.01 (Agilent Technologies, Inc.) and processed using MassHunter Quantitative Analysis for QQQ. Accuracy was determined for each hormone analyte from 3 standards to determine upper and lower limits of quantification (ULOQ and LLOQ, respectively) using a 7-point standard curve. Precision and accuracy of the extraction and quantification methods were calculated as the percent relative standard deviation (%RSD) of the spiked standards and percent spiked standard recovered, respectively. The goal was to achieve 100% accuracy (i.e., recover all spiked-in standard at quantification with minimal loss during run time) and good precision (i.e., have %RSD <15% to ensure reproducibility). Test medium was removed following chemical exposure, and cell viability was evaluated in the same wells by MTT. […]
As to `O=C(O)c1ccccc1C(=O)OCc1ccccc1`, the call was inactive.

As for `CC(C)(O)c1ccc(CNC(=O)c2cccnc2Oc2ccc3nonc3c2)cc1`, the molecule was called inactive.

For `c1ccc(C[n+]2cccc3ccccc32)cc1`, the outcome was inactive.

Take `CCCCCc1ccc(N)cc1`: the AC50 is 12.4 µM (active).

For the molecule `CCCCCCCCOc1ccc(C(=O)c2ccccc2)c(O)c1`, the concentration at half-maximal activity (AC50) was 27.4 µM (active).

A short description of another assay: CEETOX_H295R_CORTISOL_noMTC: CeeTox H295R High-throughput Steroidogenesis Assay for Cortisol, maximum tolerated concentration (MTC) filtered results only (AID 2283916). The following applies: actives raise or lower the signal. A digest of the protocol:
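Cortisol secretion measured by LC-MS/MS after 48 h chemical treatment (final 0.1% DMSO) of forskolin-primed (10 uM, 48 h) H295R cells; gain or loss fitted relative to DMSO, without maximum-tolerated-concentration filtering.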
For `O=C(O)c1ccccc1C(=O)OCc1ccccc1`, the result was inactive.

For the molecule `CC(C)(O)c1ccc(CNC(=O)c2cccnc2Oc2ccc3nonc3c2)cc1`, the AC50 is 61.8 µM (active).

For `CC/C(=C(/CC)c1ccc(O)cc1)c1ccc(O)cc1`, the AC50 was 34.8 µM (active).

In the case of `c1ccc(C[n+]2cccc3ccccc32)cc1`, the result was inactive.

The nature of the next assay: CEETOX_H295R_CORTIC_noMTC: CeeTox H295R High-throughput Steroidogenesis Assay for Corticosterone (CORTIC), maximum tolerated concentration (MTC) filtered results only (AID 2283917). The following applies: actives raise or lower the signal. As for the experimental part: as §1, with “plate.CEETOX_H295R_CORTIC_noMTC” for “plate.CEETOX_H295R_OHPROG_noMTC”, “CEETOX_H295R_CORTIC_noMTC” for “CEETOX_H295R_OHPROG_noMTC”, “CEETOX_H295R_CORTIC_noMTC,” for “CEETOX_H295R_OHPROG_noMTC,”, “Corticosterone” for “17alpha-hydroxyprogesterone”, “glucocorticoids.” for “progestagens.”
as §2, with “nitrogen.” for “nitrogen. Prior to the steroidogenesis assay, H295R cells were thawed and passed at least 4 times. The maximum passage was 10. Cells were maintained in a 1:1 mixture of DMEM/F12 supplemented with 5ml/L ITS+ Premix (BD Bioscience) and 12.5 ml/L Nu-Serum (BD Bioscience). After seeding cells into 96-well plates at 50-60% confluency, cells were allowed to adhere overnight. Prior to chemical testing, culture medium was replaced with 175 uL medium containing 10 uM forskolin to stimulate steroidogenesis for 48 hours. Following prestimulation, forskolin medium was replaced with medium containing test chemical solubilized in DMSO (ensuring a final concentration of 0.1% DMSO).”
As to `O=C(O)c1ccccc1C(=O)OCc1ccccc1`, the outcome was inactive.

For the molecule `CC(C)(O)c1ccc(CNC(=O)c2cccnc2Oc2ccc3nonc3c2)cc1`, the molecule was called inactive.

`CC/C(=C(/CC)c1ccc(O)cc1)c1ccc(O)cc1`: the AC50 is 35.4 µM (active).

As for `c1ccc(C[n+]2cccc3ccccc32)cc1`, the call was inactive.

As a reminder, the AC50 is the midpoint of the concentration-response curve, whichever way the signal moves.
